Data taken from PubChem BioAssay AID1159580 (chemical genetic matrix, 2015).
Among all 5,500 compounds or so, about 2,000 (36%) were called active. Not shown: some 18% with an inconclusive outcome. No stated cut-off is given here; in the data, active means normalized growth mostly below about 0.91 (no sharp cut-off); inconclusive means no clear call, values can overlap the other calls; inactive means mostly above about 0.92. Some of the results follow.

Test: chemical genetic growth profiling, strain panel (AID 1159580);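 further: tested at 20 µM; growth read once vehicle control cultures reached saturation at 30 °C; 1 = growth at the plate median or of vehicle wells; lower values mean less growth of the strain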
Conditions: S. cerevisiae deletion strains, growth OD

Measured: normalized growth

COC1C=CC23c4cc5c(cc4CN(CC2O)[C@@H]3C1)OCO5 (stereo partly specified)
inactive: locus YAL021C, strain ccr4, hits give low values 0.974 | locus YAL026C, strain drs2, hits give low values 0.956 | locus YAL030W, strain snc1, hits give low values 0.989 | locus YBL061C, strain skt5, hits give low values 0.967 | locus YBR009C, strain hhf1, hits give low values 0.969 | locus YBR021W, strain FUR4, hits give low values 1.01 | locus YBR023C, strain chs3, hits give low values 0.966 | locus YBR171W, strain sec66, hits give low values 0.962 | locus YBR229C, strain ROT2, hits give low values 1.01 | locus YBR231C, strain swc5, hits give low values 0.963 | locus YBR279W, strain paf1, hits give low values 0.971 | locus YCL011C, strain gbp2, hits give low values 0.956 | locus YCL016C, strain dcc1, hits give low values 0.992 | locus YCL029C, strain bik1, hits give low values 1 | locus YCL069W, strain vba3, hits give low values 0.948 | locus YCR088W, strain abp1, hits give low values 0.971 | locus YDL005C, strain med2, hits give low values 0.944 | locus YDL035C, strain GPR1, hits give low values 1.01 | locus YDL040C, strain nat1, hits give low values 0.975 | locus YDL074C, strain BRE1, hits give low values 1.05 | locus YDL101C, strain DUN1, hits give low values 1.04 | locus YDL134C, strain PPH21, hits give low values 1.03 | locus YDL185W, strain tfp1, hits give low values 1 | locus YDL192W, strain arf1, hits give low values 0.982 | locus YDR001C, strain nth1, hits give low values 0.979 | locus YDR069C, strain doa4, hits give low values 0.944 | locus YDR101C, strain arx1, hits give low values 0.962 | locus YDR137W, strain rgp1, hits give low values 0.933 | locus YDR159W, strain sac3, hits give low values 0.964 | locus YDR162C, strain NBP2, hits give low values 1.03 | locus YDR195W, strain ref2 0.962 | locus YDR297W, strain sur2, hits give low values 0.977 | locus YDR318W, strain mcm21, hits give low values 0.995 | locus YDR334W, strain swr1, hits give low values 0.966 | locus YDR335W, strain msn5, hits give low values 0.959 | locus YDR388W, hits give low values 1 | locus YDR392W, strain spt3, hits give low values 1.06 | locus YDR502C, strain sam2, hits give low values 1.01 | locus YEL003W, strain gim4, hits give low values 0.972 | locus YEL037C, strain rad23, hits give low values 0.973 | locus YEL061C, strain CIN8 (second series), hits give low values 0.945 | locus YER015W, strain faa2, hits give low values 0.986 | locus YER016W, strain bim1, hits give low values 0.971 | locus YER110C, hits give low values 1 | locus YER111C, strain swi4, hits give low values 0.961 | locus YER155C, strain BEM2 (second series), hits give low values 0.978 | locus YER155C, strain BEM2, hits give low values 0.997 | locus YER167W, strain BCK2, hits give low values 0.992 | locus YFR010W, strain ubp6, hits give low values 0.939 | locus YGL078C, strain dbp3, hits give low values 1.03 | locus YGL086W, strain mad1, hits give low values 0.999 | locus YGL167C, strain pmr1, hits give low values 0.971 | locus YGL173C, strain kem1, hits give low values 0.968 | locus YGL227W, strain vid30, hits give low values 0.979 | locus YGL240W, strain doc1, hits give low values 0.999 | locus YGL248W, strain PDE1, hits give low values 1.04 | locus YGL253W, strain hxk2, hits give low values 0.951 | locus YGR135W, strain pre9, hits give low values 1.05 | locus YGR229C, strain SMI1, hits give low values 1.06 | locus YGR252W, strain gcn5, hits give low values 1.09 | locus YHR013C, strain ard1, hits give low values 0.95 | locus YHR027C, strain rpn1, hits give low values 0.977 | locus YHR079C, strain IRE1 (second series), hits give low values 1.01 | locus YHR094C, strain hxt1, hits give low values 0.992 | locus YHR129C, strain ARP1, hits give low values 1.02 | locus YHR142W, strain chs7, hits give low values 0.956 | locus YHR200W, strain rpn10, hits give low values 1.01 | locus YIL066C, strain RNR3, hits give low values 1.02 | locus YIL073C, strain SPO22, hits give low values 0.964 | locus YIL125W, strain kgd1, hits give low values 0.981 | locus YIR030C, strain dcg1, hits give low values 1 | locus YJL092W, strain hpr5, hits give low values 0.948 | locus YJL095W, strain BCK1 (second series), hits give low values 0.965 | locus YJL095W, strain BCK1, hits give low values 1.08 | locus YJL115W, strain asf1, hits give low values 0.988 | locus YJL129C, strain trk1, hits give low values 0.976 | locus YJL134W, strain LCB3, hits give low values 1 | locus YJL154C, strain vps35, hits give low values 0.968 | locus YJL164C, strain tpk1, hits give low values 0.973 | locus YJL166W, strain qcr8, hits give low values 0.965 | locus YJL168C, strain set2, hits give low values 1.01 | locus YJL187C, strain SWE1 (second series), hits give low values 1.04 | locus YJL187C, strain SWE1, hits give low values 0.957 | locus YKL009W, strain mrt4, hits give low values 1.02 | locus YKL068W, hits give low values 1 | locus YKL085W, strain MDH1 (second series), hits give low values 1.01 | locus YKL085W, strain MDH1, hits give low values 1.01 | locus YKL160W, strain elf1, hits give low values 0.995 | locus YKR001C, strain vps1, hits give low values 0.978 | locus YKR026C, strain gcn3, hits give low values 0.983 | locus YKR091W, strain srl3, hits give low values 0.98 | locus YLL001W, strain dnm1, hits give low values 0.973 | locus YLL026W, hits give low values 1 | locus YLL041C, strain sdh2, hits give low values 0.969 | locus YLR027C, strain aat2, hits give low values 0.991 | locus YLR039C, strain RIC1, hits give low values 1.06 | locus YLR058C, strain SHM2, hits give low values 1.02 | locus YLR102C, strain apc9, hits give low values 0.995 | locus YLR221C, strain rsa3, hits give low values 0.956 | locus YLR258W, strain gsy2, hits give low values 0.97 | locus YLR262C, strain YPT6 (second series), hits give low values 0.917 | locus YLR262C, strain YPT6, hits give low values 1.07 | locus YLR268W, strain sec22, hits give low values 0.974 | locus YLR320W, strain mms22, hits give low values 0.975 | locus YLR342W, strain FKS1, hits give low values 0.99 | locus YLR357W, strain rsc2, hits give low values 0.967 | locus YLR370C, strain arc18, hits give low values 0.949 | locus YLR371W, strain rom2, hits give low values 0.976 | locus YLR384C, strain iki3, hits give low values 0.966 | locus YLR418C, strain cdc73, hits give low values 1.04 | locus YML016C, strain PPZ1, hits give low values 1.01 | locus YML032C, strain rad52, hits give low values 0.98 | locus YML120C, strain ndi1, hits give low values 1 | locus YML124C, strain tub3, hits give low values 0.991 | locus YMR058W, strain fet3, hits give low values 0.983 | locus YMR078C, strain ctf18, hits give low values 1.01 | locus YMR125W, strain sto1, hits give low values 0.922 | locus YMR129W, hits give low values 0.991 | locus YMR205C, strain PFK2, hits give low values 0.998 | locus YMR223W, strain ubp8, hits give low values 0.998 | locus YMR231W, strain pep5, hits give low values 0.974 | locus YMR263W, strain SAP30, hits give low values 1.03 | locus YMR307W, strain GAS1, hits give low values 1.06 | locus YNL067W, strain RPL9B, hits give low values 1.04 | locus YNL071W, strain lat1, hits give low values 0.97 | locus YNL153C, strain GIM3, hits give low values 1.04 | locus YNL209W, strain ssb2, hits give low values 0.981 | locus YNL233W, strain BNI4, hits give low values 1.04 | locus YNL248C, strain rpa49, hits give low values 0.949 | locus YNL250W, strain rad50, hits give low values 1.03 | locus YNL271C, strain bni1, hits give low values 0.988 | locus YNL298W, strain CLA4, hits give low values 0.994 | locus YNL307C, strain MCK1, hits give low values 1.01 | locus YNL322C, strain KRE1 (second series), hits give low values 0.935 | locus YNR049C, strain mso1, hits give low values 0.975 | locus YNR052C, strain pop2, hits give low values 0.997 | locus YOL012C, strain htz1 0.915 | locus YOL147C, strain pex11, hits give low values 1 | locus YOR001W, strain rrp6, hits give low values 0.978 | locus YOR061W, strain CKA2, hits give low values 0.996 | locus YOR069W, strain VPS5, hits give low values 1.01 | locus YOR070C, strain gyp1, hits give low values 0.999 | locus YOR080W, strain dia2, hits give low values 0.976 | locus YOR106W, strain vam3, hits give low values 0.992 | locus YOR136W, strain idh2, hits give low values 1 | locus YOR144C, strain elg1, hits give low values 0.995 | locus YOR184W, strain ser1, hits give low values 0.967 | locus YOR265W, strain rbl2, hits give low values 0.99 | locus YOR270C, strain vph1, hits give low values 0.847 | locus YOR290C, strain snf2, hits give low values 0.976 | locus YOR316C, strain cot1, hits give low values 1 | locus YPL051W, strain arl3, hits give low values 0.99 | locus YPL055C, strain LGE1, hits give low values 1.03 | locus YPL078C, strain atp4, hits give low values 0.986 | locus YPL106C, strain sse1, hits give low values 0.982 | locus YPL240C, strain hsp82, hits give low values 0.965 | locus YPR119W, strain clb2, hits give low values 0.994 | locus YPR141C, strain kar3, hits give low values 0.993 | locus YPR163C, strain tif3, hits give low values 1 | locus YPR167C, strain met16, hits give low values 1 | strain wtn01, hits give low values 1
